Data from PubChem BioAssay.
Calls of active or inactive are those of the source.

Assays:
[1] = test system: Wnt5a (protein binding on small-molecule microarray); experiment: small molecules binding Wnt5a protein – biophysical, small-molecule microarray, 635/667 nm fluorescence, primary screen (AID 1142); details: 635 nm fluorescence, higher = more signal;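 note: fluorescence read at 667 nm with signal to noise per printed feature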
[2] = ATP-based viability of Huh7 replicon cells – cell-based, CellTiter-Glo luminescence, basal, 48 h, cytotoxicity control for HCV replication inhibitor project, primary screen (AID 1143); details: higher = more signal, called active from +8 up or from −8 down;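 note: Huh7 hepatoma cells carrying a hepatitis C replication reporter with no stimulus; test concentration not given here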
[3] = basal CRE-LacZ reporter activity in PC12 – cell-based, unstimulated, primary screen (AID 1145); details: no forskolin, luminescence, 4.5 h, higher = more signal, called active from +8 up or from −8 down
[4] = forskolin-driven CRE-LacZ activity in PC12 – cell-based, CRE-LacZ reporter, forskolin-stimulated, primary screen (AID 1146); details: luminescence, 4.5 h, higher = more signal, called active from +8 up or from −8 down;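 note: PC12 cells with 6xCRE LacZ reporter stimulated by forskolin 10 µM; beta-galactosidase reporter signal reflecting CREB driven transcription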
[5] = target: Streptavidin (Streptomyces avidinii) (UniProt P22629); experiment: compounds binding control protein streptavidin – biophysical, small-molecule microarray, 635/667 nm fluorescence, artefact control for SMM compound annotation, primary screen (AID 1147); details: higher = more signal;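 note: signal reflects streptavidin binding to arrayed compounds as a control protein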
[6] = probe aInhba binding on compound microarray – biochemical, small-molecule microarray, 635/667 nm fluorescence, primary screen (AID 1148); details: higher = more signal;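 note: score merges 667nm spot fluorescence with signal-to-noise for antibody binding to printed compounds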
Torsin-1A (Homo sapiens) [7] = target: Torsin-1A (Homo sapiens) (UniProt O14656); experiment: TOR1A wild-type binding on microarray – cell lysate, small-molecule microarray, lysate, 635/667 nm, primary screen (AID 1149); details: COS7 hTOR1A-WT lysate, 635 nm fluorescence, higher = more signal
Torsin-1A (Homo sapiens) [8] = target: Torsin-1A (Homo sapiens) (UniProt O14656); experiment: torsin A mutant lysate binding on microarrays – cell lysate, small-molecule microarray, COS7 lysate, 635/667 nm fluorescence, primary screen (AID 1150); details: COS7 hTOR1A mutant lysate, 635 nm fluorescence, higher = more signal;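 note: score pools 667 nm emission and signal to noise measuring lysate protein binding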
[9] = test system: Sonic hedgehog protein (Shh); experiment: Sonic hedgehog microarray binding compounds – biochemical, small-molecule microarray, 635/667 nm fluorescence, primary screen (AID 1151); details: 635 nm fluorescence, higher = more signal;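 note: Shh protein binding to compounds spotted on small-molecule microarray slides; score combines spot fluorescence intensity with signal-to-noise across triplicate slides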
[10] = optical density shifts of acrAB sulA E. coli – strain DRC41, OD650, 48 h, E. coli filamentation inducer project, primary screen (AID 1152); details: higher = more signal, called active from +8 up or from −8 down;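 note: E. coli MC1000 strain DRC41 lacking acrAB efflux pump and sulA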
[11] = probe aLefty1 binding on compound microarray – biochemical, small-molecule microarray, 635/667 nm fluorescence, primary screen (AID 1153); details: higher = more signal;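 note: score merges spot fluorescence with signal-to-noise ratio from the scanned slide images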
[12] = plasmodial surface anion channel blockers, osmotic lysis – cell-based, P. falciparum Indochina, OD700, 1 h, primary screen (AID 1154); details: P. falciparum Indochina infected RBC osmotic lysis, higher = more signal, called active from +8 up or from −8 down
[13] = plasmodial surface anion channel blockers, osmotic lysis – cell-based, P. falciparum Indochina, OD700, 2 h, primary screen (AID 1155);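 note: lysis reports solute entry through the parasite surface anion channel PSAC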; details: P. falciparum Indochina infected erythrocytes, higher = more signal, called active from +8 up or from −8 down
[14] = changes in parasitized red cell lysis, either direction – P. falciparum Indochina, OD700, 3 h, PSAC antagonist project, primary screen (AID 1156); details: P. falciparum-infected erythrocytes, osmotic lysis, higher = more signal, called active from +8 up or from −8 down
[15] = plasmodial surface anion channel blockers, osmotic lysis – cell-based, P. falciparum Indochina, OD700, 18 h, primary screen (AID 1157); details: P. falciparum Indochina infected erythrocytes, osmotic lysis OD700, 18 h; higher = more signal, called active from +8 up or from −8 down
[16] = S6 kinase pathway phospho-S6 level changes – cell-based, A549, cytoblot, luminescence, serum-stimulated, primary screen (AID 1158); details: 5 h, higher = more signal;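 note: serum-stimulated A549 lung adenocarcinoma cells; signal is phosphorylated S6 detected by cytoblot immunostaining with HRP secondary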
[17] = target: NADPH oxidase 2 (Homo sapiens) (UniProt P04839); experiment: compounds shifting NOX2 Amplex Red fluorescence – cell-based, HEK293-NOX2, PMA-stimulated, NOX inhibitor project, primary screen (AID 1159); details: 45 min, higher = more signal, called active from +8 up or from −8 down; note: test concentration not given here
[18] = target: NADPH oxidase 4 (Homo sapiens) (UniProt Q9NPH5); experiment: compounds shifting NOX4 Amplex Red fluorescence – cell-based, HEK293-NOX4, tetracycline-induced, NOX inhibitor project, primary screen (AID 1160); details: HEK293-NOX4, Amplex Red H2O2 fluorescence, 45 min; higher = more signal, called active from +8 up or from −8 down
[19] = target: NADPH oxidase 5 (Homo sapiens) (UniProt Q96PH1); experiment: compounds shifting NOX5 Amplex Red fluorescence – cell-based, HEK293-NOX5, NOX inhibitor project, primary screen (AID 1161); details: HEK293-NOX5, ionomycin, 45 min, higher = more signal
[20] = compound effects on lung adenocarcinoma cell viability – A549, calcein-AM fluorescence, 48 h, basal, profiling panel (AID 1162); details: higher = more signal; note: test concentration not given here

Sequence of NADPH oxidase 4 (Homo sapiens) (Q9NPH5 whole entry, looked up): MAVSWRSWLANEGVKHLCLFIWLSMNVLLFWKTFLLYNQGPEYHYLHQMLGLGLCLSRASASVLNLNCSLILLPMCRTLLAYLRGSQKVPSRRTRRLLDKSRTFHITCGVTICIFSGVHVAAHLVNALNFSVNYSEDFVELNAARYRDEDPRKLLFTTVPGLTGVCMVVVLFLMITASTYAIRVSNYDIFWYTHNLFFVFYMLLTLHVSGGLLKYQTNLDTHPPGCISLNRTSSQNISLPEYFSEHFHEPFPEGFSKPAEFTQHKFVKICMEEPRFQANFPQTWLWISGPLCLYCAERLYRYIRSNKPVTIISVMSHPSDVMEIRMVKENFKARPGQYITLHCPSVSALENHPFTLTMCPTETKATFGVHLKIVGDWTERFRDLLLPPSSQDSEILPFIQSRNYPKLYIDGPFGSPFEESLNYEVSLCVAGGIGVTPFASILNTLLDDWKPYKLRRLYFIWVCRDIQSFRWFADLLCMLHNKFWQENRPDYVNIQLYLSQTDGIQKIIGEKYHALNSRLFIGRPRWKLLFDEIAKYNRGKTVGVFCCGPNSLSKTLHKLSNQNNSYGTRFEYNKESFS
Sequence of NADPH oxidase 2 (Homo sapiens) (P04839 whole entry, looked up): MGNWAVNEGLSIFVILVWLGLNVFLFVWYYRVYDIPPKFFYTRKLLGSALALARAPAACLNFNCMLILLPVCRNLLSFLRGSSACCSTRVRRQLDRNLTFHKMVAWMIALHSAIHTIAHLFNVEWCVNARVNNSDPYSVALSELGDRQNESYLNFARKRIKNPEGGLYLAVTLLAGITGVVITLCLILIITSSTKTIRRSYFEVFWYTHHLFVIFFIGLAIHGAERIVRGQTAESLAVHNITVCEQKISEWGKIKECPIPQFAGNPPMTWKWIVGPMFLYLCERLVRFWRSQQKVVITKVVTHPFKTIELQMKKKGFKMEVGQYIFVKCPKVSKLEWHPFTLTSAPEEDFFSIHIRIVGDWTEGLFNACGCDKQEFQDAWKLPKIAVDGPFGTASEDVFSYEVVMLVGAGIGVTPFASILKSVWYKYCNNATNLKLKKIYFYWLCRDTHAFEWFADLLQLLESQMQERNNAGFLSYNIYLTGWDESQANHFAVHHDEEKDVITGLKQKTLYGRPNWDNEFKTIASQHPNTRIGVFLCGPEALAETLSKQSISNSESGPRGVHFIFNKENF
Sequence of Torsin-1A (Homo sapiens) (O14656 whole entry, looked up): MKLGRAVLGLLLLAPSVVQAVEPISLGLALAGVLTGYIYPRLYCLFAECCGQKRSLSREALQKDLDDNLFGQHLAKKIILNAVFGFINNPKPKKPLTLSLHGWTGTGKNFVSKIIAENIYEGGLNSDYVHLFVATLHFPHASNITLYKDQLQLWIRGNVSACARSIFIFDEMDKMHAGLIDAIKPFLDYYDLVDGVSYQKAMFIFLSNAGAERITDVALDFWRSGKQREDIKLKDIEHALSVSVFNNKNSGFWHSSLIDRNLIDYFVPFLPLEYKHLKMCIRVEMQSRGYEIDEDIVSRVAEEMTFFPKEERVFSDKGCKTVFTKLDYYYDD
Sequence of Streptavidin (Streptomyces avidinii) (P22629 whole entry, looked up): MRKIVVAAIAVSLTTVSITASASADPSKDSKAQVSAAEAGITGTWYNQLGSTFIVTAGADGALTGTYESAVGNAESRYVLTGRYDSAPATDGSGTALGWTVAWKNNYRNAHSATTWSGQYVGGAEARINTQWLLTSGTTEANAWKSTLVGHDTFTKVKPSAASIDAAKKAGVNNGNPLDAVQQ
Sequence of NADPH oxidase 5 (Homo sapiens) (Q96PH1 whole entry, looked up): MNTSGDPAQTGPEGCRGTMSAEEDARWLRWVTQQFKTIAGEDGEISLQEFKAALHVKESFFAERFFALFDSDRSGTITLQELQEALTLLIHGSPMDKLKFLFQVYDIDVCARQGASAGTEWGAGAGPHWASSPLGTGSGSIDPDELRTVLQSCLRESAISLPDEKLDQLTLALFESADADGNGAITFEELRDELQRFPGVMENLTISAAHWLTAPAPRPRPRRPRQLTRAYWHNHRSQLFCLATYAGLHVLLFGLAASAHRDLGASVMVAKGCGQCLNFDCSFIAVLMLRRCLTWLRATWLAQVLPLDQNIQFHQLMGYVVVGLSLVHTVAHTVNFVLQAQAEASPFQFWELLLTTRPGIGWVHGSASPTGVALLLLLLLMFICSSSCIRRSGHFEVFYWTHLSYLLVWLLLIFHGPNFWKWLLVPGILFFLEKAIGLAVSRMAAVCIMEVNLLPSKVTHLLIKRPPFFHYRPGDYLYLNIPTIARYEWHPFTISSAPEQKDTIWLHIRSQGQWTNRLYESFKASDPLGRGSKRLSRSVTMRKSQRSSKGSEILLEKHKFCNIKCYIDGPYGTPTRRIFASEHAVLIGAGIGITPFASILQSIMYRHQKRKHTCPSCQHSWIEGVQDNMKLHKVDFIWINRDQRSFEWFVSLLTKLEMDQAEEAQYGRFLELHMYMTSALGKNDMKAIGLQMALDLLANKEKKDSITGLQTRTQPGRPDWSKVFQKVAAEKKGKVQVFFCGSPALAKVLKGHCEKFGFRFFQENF

SMILES	composite z-score [1]	z-score [2]	z-score [3]	z-score [4]	composite z-score [5]	composite z-score [6]	composite z-score (Torsin-1A (Homo sapiens) [7])	composite z-score (Torsin-1A (Homo sapiens) [8])	composite z-score [9]	z-score [10]	composite z-score [11]	z-score [12]	z-score [13]	z-score [14]	z-score [15]	z-score [16]	z-score [17]	z-score [18]	z-score [19]	z-score [20]
CCOC(=O)C[C@H]1[C@H](OC(=O)c2ccc(-c3ccccc3)cc2)[C@@H](NC(=O)C2CCCCC2)c2cc(OCCCO)ccc2N1C(=O)c1ccc2ccccc2n1	0.0447	-0.0226 (inactive)	3.51 (inactive)	-0.876 (inactive)	0.391	0.0582	0.688	0.525	0.21	2.69 (inactive)	0.0278	1.45 (inactive)	-0.755 (inactive)	-0.0072 (inactive)	-1.16 (inactive)	1.5	1.13 (inactive)	1.3 (inactive)	1.94	1.23
COc1ccc([Si](C)(C)[C@H]2[C@H](CC(=O)N(CCO)Cc3ccccc3)O[C@@]3(C(=O)N(Cc4ccc(N5CCOC5=O)cc4)c4ccccc43)[C@@H]2C)cc1	-0.0226	-2.42 (inactive)	1.05 (inactive)	-0.871 (inactive)	0.295	0.0111	0.442	0.0957	1.73	1.22 (inactive)	-0.123	25.1 (active)	14.5 (active)	-0.084 (inactive)	2.17 (inactive)	-0.141	0.815 (inactive)	-0.23 (inactive)	1.34	-0.832
C=CCNC(=O)[C@@H]1[C@H]2C(=O)O[C@H](c3ccccc3)[C@H](c3ccccc3)N2[C@H](c2ccc(O)cc2)[C@@]12C(=O)Nc1ccccc12	0.154	-2.84 (inactive)	-0.348 (inactive)	-1.3 (inactive)	-0.171	-0.218	-0.0795	-0.264	1.05	1.88 (inactive)	-0.22	3.11 (inactive)	0.87 (inactive)	0.253 (inactive)	0.983 (inactive)	0.686	-0.00775 (inactive)	-1.9 (inactive)	-1.37	0.106
CO[C@H]1O[C@H](CO)[C@@H](OC(=O)Nc2ccccc2)[C@H](OC(=O)Nc2ccccc2-c2ccccc2)[C@@H]1OC(=O)Nc1ccccc1-c1ccccc1	0.36	-5.22 (inactive)	0.204 (inactive)	-0.446 (inactive)	1.44	0.329	1.17	0.806	2.03	1.33 (inactive)	1.29	2.57 (inactive)	0.116 (inactive)	-0.358 (inactive)	-2.03 (inactive)	1.01	2.2 (inactive)	0.697 (inactive)	0.306	-1.01
COc1ccc(C#Cc2ccc3c(c2)[C@]2(C(=O)N3)[C@H](c3ccc(O)cc3)N3[C@H](c4ccccc4)[C@H](c4ccccc4)OC(=O)[C@H]3[C@@H]2C(N)=O)cc1	0.295	-5.1 (inactive)	0.209 (inactive)	-0.532 (inactive)	-0.881	-0.153	0.255	-0.0088	-0.301	1.63 (inactive)	-0.147	2.89 (inactive)	1.58 (inactive)	0.672 (inactive)	1.23 (inactive)	0.76	1.76 (inactive)	-1.43 (inactive)	0.618	-1.55
C=CCN1C(=O)[C@@]2(O[C@@H](CCn3cc(CCO)nn3)[C@H]([Si](C)(C)c3ccc(OC)cc3)[C@H]2C)c2cc(N3C(=O)c4cccc5cccc3c45)ccc21	0.662	-7.17 (inactive)	37.8 (active)	-3.77 (inactive)	0.854	0.0377	0.311	0.615	0.802	2.05 (inactive)	0.0318	16.4 (active)	3.97 (inactive)	-0.551 (inactive)	1.5 (inactive)	0.905	0.576 (inactive)	1.11 (inactive)	-0.148	-4.11
CC(C)C(=C=CC[C@H](O)c1ccc(OCCO)cc1)C[C@H](O)COCc1ccccc1	0.317	-3.34 (inactive)	12.1 (active)	-0.14 (inactive)	0.192	-0.0986	1.11	1.42	1.96	0.811 (inactive)	0.0751	20.1 (active)	4.54 (inactive)	1.7 (inactive)	0.923 (inactive)	-0.474	-0.557 (inactive)	-0.142 (inactive)	-1.87	0.153
COc1ccc([Si](C)(C)[C@@H]2[C@@H](CC(=O)N3CCC[C@H]3CO)O[C@]3(C(=O)N(Cc4ccc(N5CCC5=O)cc4)c4ccccc43)[C@H]2C)cc1	0.0507	-1.8 (inactive)	0.861 (inactive)	-1.19 (inactive)	0.761	0.027	0.572	0.409	1.55	0.436 (inactive)	0.156	7.47 (inactive)	1.49 (inactive)	-0.836 (inactive)	0.77 (inactive)	0.127	2.99 (inactive)	1.58 (inactive)	4.86	-0.639
COC(=O)C1=CC(CCCO)=CC(C2CC2)N(Cc2cc3c(cc2Br)OCO3)C=C1C(=O)OC (stereo not given)	0.135	-2.77 (inactive)	0.389 (inactive)	-0.562 (inactive)	1.22	0.143	0.777	1.61	-0.593	1.55 (inactive)	0.248	2.31 (inactive)	-1.2 (inactive)	-0.183 (inactive)	-0.951 (inactive)	0.771	0.0713 (inactive)	1.24 (inactive)	1.91	0.589
